# Assay results published in PubChem BioAssay (NCI).
# About 83,000 compounds went through this panel and 20% of them were active in at least one assay; those are over-represented in the sample as a whole.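 Interpretation: 100, growth as untreated; towards 0, rising growth inhibition; 0, no net growth; 0 to -100, cell death. Compounds scoring below 10 were considered active.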 Activity calls are given as the source filed them.
# Test system: OVCAR-5 ovarian
# Assay: NCI-60 one-dose screen, 48 h (100 = growth as untreated, 0 = no growth, -100 = all killed)
# Details: 10 µM unless noted
row,SMILES,growth
1,COc1cccc(CC(C)=C(c2ccc(OCCN(C)C)cc2)c2ccc(OCCN(C)C)cc2)c1,21.2% (inactive)
2,N/C(=N\C(N)=N\c1nc2ccccc2s1)c1cccc(Br)c1,95.2% (inactive)
3,O=C(Nc1ccc(Cl)c(Cl)c1)NS(=O)(=O)c1cnccc1Oc1ccc(F)cc1,82.7% (inactive)
4,Cc1ccc(S(=O)(=O)NC(=O)n2cc(-c3ccncc3)c(-c3ccc(Cl)c(O)c3)n2)cc1,114% (inactive)
5,CCN(CC)CCC(CNc1ccnc2cc(Cl)ccc12)c1ccc(Cl)cc1 (stereo unspecified),22% (inactive)
6,CCN(CC)CCOc1ccc(Cl)c(C)c1,101% (inactive)
7,OC(c1cc2cc(Br)ccc2c2cc(Br)ccc12)C1CCCCN1 (stereo unspecified),-76.5% (active)
8,CCN(CC)CCC(CNc1ccnc2cc(Cl)ccc12)c1ccccc1 (stereo unspecified),87.9% (inactive)
9,CCCCCCCCCCCCNC(=O)[C@H]1CSC(c2cc3ccccc3s2)N1 (stereo partly specified),20.5% (inactive)
10,CCCCCCN1CSC(=S)N(CCCCCC)C1,112% (inactive)
11,CC1(c2ccc(Cl)cc2)OC(=O)CC(=O)O1,103% (inactive)
12,O=C(NS(=O)(=O)c1ccc2ccccc2c1)n1cc(-c2ccncc2)c(-c2ccc(Cl)c(O)c2)n1,89.8% (inactive)
13,CN(C)CCOC(=O)Nc1ccccc1Cl,121% (inactive)
14,Cc1c(C(=O)/C=C/c2csc3ccccc23)[n+](=O)c2ccccc2n1[O-],94.5% (inactive)
15,CN(C)CCCN(c1nc(C(Cl)(Cl)Cl)ns1)c1nc(C(Cl)(Cl)Cl)ns1,66.5% (inactive)
16,CC[N+](CC)=c1cc2oc3cc(N(C)C)ccc3nc-2cc1C,-27.6% (active)
